Hits are enriched below; roughly 3.5% of the tested compounds scored in any of these assays.
FBW7 activator = human FBW7 E3 ligase activation, primary screen; hit rate 0.13% among 650,000; AlphaScreen FBW7–phospho-cyclin E peptide binding, activator screen; AID 1259310; normalized activity (activation), % at 26.1 µM; in the data active = normalized activity above about 1.9%;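 also: purified mutant Fbw7 with reduced substrate affinity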
TEAD-YAP block = TEAD-YAP interaction inhibition. HEK-TIYL cells, TEAD-Gal4/YAP UAS-luciferase luminescence. inhibition, % at 9.12 µM. hit rate 1.4% among 640,000. AID 1259422; in the data active = inhibition above about 32%;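 also: 0% = median of test compound wells and 100% = reference inhibitor wells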
MITF primary = human MITF inhibition, primary screen | hit rate 0.91% among 650,000 | AlphaScreen MITF homodimerization, bead proximity signal | inhibition, % at 2.6 µM | O75030; in the data active = inhibition above about 50%;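 also: 0% = vehicle wells with protein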
GPR151 activ = human GPR151 activation. Q8TDV0. PathHunter beta-arrestin GPR151 cells, luminescence. activation, % at 11.2 µM. hit rate 1% among 650,000. AID 1508602; in the data active = activation above about 4.9%;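 also: 0% = median of compound wells and 100% = cells with positive control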
An asterisk follows results filed as active.

`C=C(C)CN(CC)CCC(=O)Nc1cccc(Cl)c1` gave FBW7 activator 1, TEAD-YAP block -2, MITF primary -8 and GPR151 activ -1.
C/C(=N/Nc1nc2c(c(=O)n(C)c(=O)n2C)n1Cc1ccccc1)c1ccccc1O was read as FBW7 activator 0, TEAD-YAP block 7, MITF primary 6 and GPR151 activ 1.
Screening Cc1nnn(C23C[C@@H]4C[C@@H](CC(C(=O)N5CCN(c6ccccc6)CC5)(C4)C2)C3)n1 returned FBW7 activator 0, TEAD-YAP block -11, MITF primary 14 and GPR151 activ -2.
For O=C(c1cccc(C(=O)N2CCN(Cc3ccccc3)CC2)c1)N1CCN(Cc2ccccc2)CC1 the results were FBW7 activator 0, TEAD-YAP block 16, MITF primary -4 and GPR151 activ -1.
`O=C(CNC(=O)c1ccncc1)N/N=C/c1c(O)ccc2ccccc12` gave FBW7 activator 0, TEAD-YAP block 17, MITF primary -29 and GPR151 activ 3.
For COc1ccc(S(=O)(=O)N2CCN=C2SC)cc1 the results were FBW7 activator 0, TEAD-YAP block -2, MITF primary 4 and GPR151 activ -1.
For CCOc1ccc(NC(=O)c2cc([N+](=O)[O-])ccc2N2CCOCC2)cc1 the results were FBW7 activator 0, TEAD-YAP block 6, MITF primary -5 and GPR151 activ 3.
Cc1ccccc1-c1ocnc1C(=O)Nc1nc2c(s1)COc1ccccc1-2 was read as FBW7 activator 0, TEAD-YAP block 1, MITF primary -10 and GPR151 activ 1.
Screening CCOc1cc(C(=O)NCc2ccc(OC)cc2)cc(OCC)c1OCC returned FBW7 activator 0, TEAD-YAP block -4, MITF primary -5 and GPR151 activ -1.
Cn1nnc2c(N3CCN(S(=O)(=O)c4ccccc4Cl)CC3)ncnc21 was read as FBW7 activator 0, TEAD-YAP block 38*, MITF primary -11 and GPR151 activ -1.
For O=c1[nH]c(N/N=C/c2ccccc2O)nnc1Cc1ccccc1 the results were FBW7 activator 0, TEAD-YAP block 60*, MITF primary 101* and GPR151 activ 4.
For COC(CN(C)c1ccc(-c2ccc(O)cc2)cn1)OC the results were FBW7 activator 0, TEAD-YAP block 64*, MITF primary 9 and GPR151 activ 1.
`CC(C)N(CCNc1nc(-c2cccc(N)c2)nc2c1ncn2-c1ccsc1)C(C)C` gave FBW7 activator 0, TEAD-YAP block 59*, MITF primary -6 and GPR151 activ 0.
Screening Cc1cc(=O)[nH]c(N/N=C/c2ccc(O)cc2O)n1 returned FBW7 activator -1, TEAD-YAP block 2, MITF primary 76* and GPR151 activ 1.
`CCOc1ccc(Nc2c(C(=O)N3CCOCC3)cnc3ccccc23)cc1` gave FBW7 activator 0, TEAD-YAP block 42*, MITF primary -4 and GPR151 activ 0.
For Cc1ccc(-c2cn(-c3ccccc3)c3[n+]2CCCS3)cc1 the results were FBW7 activator 0, TEAD-YAP block 68*, MITF primary 16 and GPR151 activ 0.
Screening COc1ccc(N=C(NN)c2ccc3ccccc3n2)cc1 returned FBW7 activator 0, TEAD-YAP block 91*, MITF primary 3 and GPR151 activ 1.
`CC(C)(C)NC(=O)C(=O)N/N=C/c1ccccc1O` gave FBW7 activator -2, TEAD-YAP block -44, MITF primary 53* and GPR151 activ 0.
Screening Cn1cc(C(=O)Nc2ccc3c(c2)Cc2ccccc2-3)nn1 returned FBW7 activator 0, TEAD-YAP block -61, MITF primary 7 and GPR151 activ 1.
`Cc1[nH]c2ccc(C(=O)NN)cc2c1C` gave FBW7 activator 0, TEAD-YAP block 38*, MITF primary -14 and GPR151 activ 0.
Screening O=C(Oc1ccccc1NC1=NS(=O)(=O)c2ccccc21)c1ccccc1Cl returned FBW7 activator 0, TEAD-YAP block 60*, MITF primary 13 and GPR151 activ 2.
For CC(C)n1cnc2c(NC3CC3)nc(Nc3ccccn3)nc21 the results were FBW7 activator 0, TEAD-YAP block 25, MITF primary 3 and GPR151 activ 0.
COc1cccc(Cn2c(NCCO)nc3c2c(=O)n(C)c(=O)n3C)c1 was read as FBW7 activator 0, TEAD-YAP block 39*, MITF primary 10 and GPR151 activ 0.

Compound activity (PubChem)
